The results in this text go back to PubChem BioAssay (NCI).

Test in all cases: NCI-60 one-dose screen, 48 h (100 = growth as untreated, 0 = no growth, -100 = all killed)
Holding throughout (details): 10 µM unless noted

In experiment [1] the test system is SR leukemia.
For experiment [2], the system named is RPMI-8226 leukemia.
Experiment [3] deals with OVCAR-8 ovarian.
Experiment [4] has as its system OVCAR-5 ovarian.
In experiment [5] the test system is OVCAR-4 ovarian.
The subject of experiment [6] is SK-OV-3 ovarian.
For experiment [7], the system named is IGROV1 ovarian.
In experiment [8] the test system is OVCAR-3 ovarian.
Experiment [9] concerns HS 578T breast.
Experiment [10] deals with NCI/ADR-RES ovarian.

Several values for one entry are separate records, joined by “and”; a condition that tells them apart may be missing. Identical values can stand only once. The panel holds about 83,000 compounds, 20% with a hit somewhere; the sample as a whole holds those more often.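 The test compound was applied at a single concentration to cells in 96-well plates for 48 hours, and percent growth was recorded.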 Activity calls are given as the source filed them. How the source made its calls: active means growth percent below 10; inactive means the rest.

Take `CC(=O)Nc1ccc(OC(C)=O)cc1`: the growth was 115% (inactive) in [1]; -25.4% (active) and 104% (inactive) in experiment [2]; 8% (active) and 101% (inactive) in [3]; 35.7% (inactive) and 97.5% (inactive) in experiment [4]; 98.7% (inactive) in experiment [5]; -4.1% (active) and 121% (inactive) in [6]. Moreover, the growth in experiment [7] is 23.7% (inactive) and 113% (inactive); in [8], 2.02% (active) and 113% (inactive); in [9], 29.7% (inactive) and 118% (inactive); in [10] it was -11.9% (active) and 106% (inactive).
Take `O=C(c1ccncc1)c1c(Cc2ccccc2)ccc2ccccc12`: the growth in [1] is 107% (inactive); in [2], 85.1% (inactive); in experiment [3] it was 82.5% (inactive); in experiment [4] it was 87.5% (inactive); in experiment [5] it was 82.7% (inactive); in experiment [6], 120% (inactive). Also, the growth in experiment [7] was 18% (inactive); in [8], 98% (inactive); in experiment [9], 95.3% (inactive); in [10] it was 88.2% (inactive).
On to `O=[N+]([O-])c1ccc(NC2CCCCC2)nc1`, for which the growth is 98.1% (inactive) in experiment [1]; 111% (inactive) and 101% (inactive) in [2]; 118% (inactive) and 101% (inactive) in [3]; 104% (inactive) and 100% (inactive) in experiment [4]; 109% (inactive) in [5]; 108% (inactive) in experiment [6]. For the same compound, the growth in [7] was 116% (inactive) and 104% (inactive); in [8], 112% (inactive) and 114% (inactive); in experiment [9] it was 100% (inactive) and 101% (inactive); in [10], 105% (inactive) and 103% (inactive).
For `COc1ccc(/C=N/NC(N)=S)cc1`, the growth in experiment [1] is 107% (inactive); in [2], 88.9% (inactive); in [3] it was 100% (inactive); in experiment [4], 93.7% (inactive); in experiment [5], 89.8% (inactive); in experiment [6], 106% (inactive). Besides, the growth in experiment [7] was 76.9% (inactive); in [8] it was 111% (inactive); in experiment [9] it was 101% (inactive); in experiment [10] it was 96.7% (inactive).
Regarding `CC(=O)c1cccc(OC(=O)c2ccccc2)c1`, the growth is 65.6% (inactive) in experiment [1]; 100% (inactive) in experiment [2]; 99% (inactive) in experiment [3]; 104% (inactive) in [4]; 92.7% (inactive) in experiment [5]; 97.6% (inactive) in experiment [6]. Further, the growth in experiment [7] is 114% (inactive); in [8], 124% (inactive); in experiment [9], 105% (inactive); in experiment [10], 96% (inactive).
With `N=c1sc2ccccc2n1CC(=O)O`, the growth is 106% (inactive) in experiment [1]; 93.7% (inactive) in experiment [2]; 4.81% (active) in experiment [3]; 110% (inactive) in experiment [4]; 115% (inactive) in experiment [5]; 106% (inactive) in experiment [6]. Besides, the growth is 107% (inactive) in experiment [7], 114% (inactive) in experiment [8], 92% (inactive) in experiment [9] and 108% (inactive) in experiment [10].
`Oc1ccc(O)c(-c2ccccc2)c1`: the growth in experiment [1] was 4.96% (active); in experiment [2] it was 42% (inactive); in experiment [3], 62.9% (inactive); in experiment [4] it was 102% (inactive); in experiment [5] it was 53.8% (inactive); in experiment [6], 83.3% (inactive). Besides, the growth in experiment [7] is 47% (inactive); in experiment [8], 20.5% (inactive); in experiment [9], 76.5% (inactive); in experiment [10], 50.6% (inactive).
For `CCOP(=O)(OCC)/C(C#N)=C/c1c(C)[nH]c2ccccc12`, the growth was 94.8% (inactive) in experiment [1]; 88.8% (inactive) in [2]; 94.8% (inactive) in [3]; 103% (inactive) in experiment [4]; 41% (inactive) in [5]; 100% (inactive) in experiment [6]. In addition, the growth in experiment [7] was 105% (inactive); in experiment [8], 105% (inactive); in experiment [9], 90.8% (inactive); in [10] it was 97.9% (inactive).
As for `Nc1ccccc1SC1CC(=O)N(c2ccc(I)cc2)C1=O` (stereo not given), the growth in [1] is 68.6% (inactive); in [2], 85.1% (inactive); in [3], 87.8% (inactive); in experiment [4] it was 90.3% (inactive); in experiment [5], 93.8% (inactive); in experiment [6], 95.5% (inactive). The growth in [7] was 85.2% (inactive); in experiment [8] it was 87.1% (inactive); in [9], 88.6% (inactive); in experiment [10] it was 91.6% (inactive).
As to `CCCCCCC(C)CC1=C(O)c2ccccc2C(=O)C1=O` (stereo not given), the growth is 61.7% (inactive) in experiment [1]; 37.6% (inactive) in experiment [2]; 56.6% (inactive) in experiment [3]; 62.4% (inactive) in experiment [4]; 46.3% (inactive) in experiment [5]; 78% (inactive) in [6]. For the same compound, the growth in [7] was 41.5% (inactive); in experiment [8], 46.5% (inactive); in experiment [9], 75.3% (inactive); in [10] it was 50.2% (inactive).
Regarding `O=COCCCc1ccccc1`, the growth in experiment [1] is 117% (inactive); in [2], 102% (inactive); in [3], 99.2% (inactive); in [4], 105% (inactive); in [5], 120% (inactive); in experiment [6] it was 98.1% (inactive). The growth in experiment [7] is 104% (inactive); in experiment [8] it was 109% (inactive); in experiment [9], 96.6% (inactive); in experiment [10], 108% (inactive).
With `CN(C)C(=S)N(C)C`, the growth in [1] was 94.9% (inactive); in experiment [2] it was 98.2% (inactive); in [3] it was 109% (inactive); in [4] it was 105% (inactive); in experiment [5], 101% (inactive); in experiment [6] it was 99.7% (inactive). The growth was 153% (inactive) in [7], 107% (inactive) in [8], 157% (inactive) in [9] and 102% (inactive) in experiment [10].
For the compound `O=C(O)c1cc(=O)[nH]c(=O)[nH]1`, the growth in experiment [1] is 104% (inactive); in experiment [2], 98.2% (inactive) and 71.6% (inactive); in [3], 102% (inactive) and 76.4% (inactive); in experiment [4], 101% (inactive) and -23.6% (active); in experiment [5], 107% (inactive) and 101% (inactive); in [6] it was 104% (inactive) and 112% (inactive). Moreover, the growth is 103% (inactive) in experiment [7]; 114% (inactive) and 112% (inactive) in experiment [8]; 107% (inactive) and 94.8% (inactive) in experiment [9]; 107% (inactive) and -33.1% (active) in [10].
On to `CCN(CC)Cc1cc2[nH]c3c4ccc(Cl)cc4ncc3c2cc1OC`, for which the growth was -49.9% (active) and -13.8% (active) in experiment [1]; -39.2% (active) in [2]; 83.2% (inactive) and 80.6% (inactive) in experiment [3]; 98% (inactive) and 98.6% (inactive) in experiment [4]; 33.3% (inactive) and -1.1% (active) in [5]; 83.8% (inactive) and 105% (inactive) in [6]. Besides, the growth in [7] was 293% (inactive) and 63.1% (inactive); in experiment [8] it was 87.5% (inactive); in experiment [9], -7.12% (active) and 99.3% (inactive); in [10], 78.1% (inactive) and 102% (inactive).
Regarding `CC(C)(C)C1=CC(=O)C(C(C)(C)C)=CC1=O`, the growth was 78.9% (inactive) and 97% (inactive) in experiment [1]; 86.9% (inactive) and 102% (inactive) in experiment [2]; 91.5% (inactive) and 96.5% (inactive) in experiment [3]; 109% (inactive) in experiment [4]; 93.3% (inactive) and 118% (inactive) in [5]; 93.6% (inactive) and 102% (inactive) in experiment [6]. For the same compound, the growth was 95.5% (inactive) and 110% (inactive) in [7]; 111% (inactive) and 110% (inactive) in experiment [8]; 104% (inactive) in experiment [9]; 108% (inactive) in experiment [10].
With `COc1ccc(COC=O)cc1`, the growth is 93.5% (inactive) in experiment [1]; 103% (inactive) in [2]; 97.8% (inactive) in [3]; 101% (inactive) in [4]; 107% (inactive) in experiment [5]; 98.6% (inactive) in [6]. The growth in experiment [7] was 107% (inactive); in [8], 109% (inactive); in experiment [9], 104% (inactive); in experiment [10], 102% (inactive).
Regarding `CCCCOC1NC(=O)NC(=O)C1(F)C(=O)OCC` (stereo not given), the growth in experiment [1] is 37.9% (inactive); in experiment [2] it was 71.8% (inactive) and 53.1% (inactive); in experiment [3], 89.6% (inactive) and 66.6% (inactive); in experiment [4], 96.5% (inactive) and 91.9% (inactive); in experiment [5], 98.9% (inactive) and 75.8% (inactive); in experiment [6] it was 91.7% (inactive) and 81.6% (inactive). In addition, the growth in experiment [7] was 103% (inactive) and 87.6% (inactive); in experiment [8] it was 77.3% (inactive) and 65.7% (inactive); in [9] it was 101% (inactive) and 115% (inactive); in experiment [10], 93.7% (inactive) and 77.1% (inactive).
Regarding `Nc1[nH][nH]c(=O)c1N=Nc1ccccc1`, the growth in experiment [1] was 125% (inactive) and 98.6% (inactive); in [2], 110% (inactive); in experiment [3] it was 102% (inactive) and 108% (inactive); in experiment [4] it was 101% (inactive) and 109% (inactive); in experiment [5], 99.6% (inactive); in [6] it was 101% (inactive) and 107% (inactive). Further, the growth was 109% (inactive) and 104% (inactive) in [7]; 106% (inactive) and 111% (inactive) in [8]; 107% (inactive) and 130% (inactive) in experiment [9]; 106% (inactive) and 105% (inactive) in [10].
Turning to `Nc1ccc(O)c(C(=O)O)c1`, the growth in experiment [1] was 99.8% (inactive); in experiment [2], 65% (inactive) and 108% (inactive); in experiment [3], 99.2% (inactive) and 106% (inactive) and 109% (inactive); in experiment [4], 121% (inactive) and 102% (inactive) and 91.1% (inactive); in experiment [5], 84% (inactive) and 105% (inactive) and 108% (inactive); in experiment [6], 105% (inactive) and 106% (inactive) and 119% (inactive). In addition, the growth in experiment [7] was 96.8% (inactive) and 111% (inactive) and 105% (inactive); in [8], 100% (inactive) and 101% (inactive) and 115% (inactive); in experiment [9], 112% (inactive); in experiment [10], 103% (inactive) and 111% (inactive) and 93.9% (inactive).
On to `COc1cc([C@@H]2c3cc4c(cc3[C@H](O)[C@H]3COC(=O)[C@@H]23)OCO4)cc(OC)c1OC`, for which the growth is 6.02% (active) and -8.59% (active) in [1]; 25.8% (inactive) and -19.7% (active) in experiment [2]; 11.5% (inactive) and 18.9% (inactive) in experiment [3]; 24.3% (inactive) and 30.4% (inactive) in experiment [4]; 34.2% (inactive) and 35.6% (inactive) in experiment [5]; 33% (inactive) and 3.05% (active) in experiment [6]. Also, the growth in experiment [7] was -2.37% (active) and -41.6% (active); in experiment [8], 29% (inactive) and -49.9% (active); in [9] it was -47.7% (active); in [10], 5.58% (active) and -30.9% (active).
With `Cc1ccc(NC(=S)N/C=C(\c2ccccc2)S(=O)Cc2ccccc2)c(C)c1` (stereo not given), the growth in experiment [1] is 96.5% (inactive); in experiment [2], 94% (inactive); in [3], 99.2% (inactive); in [4], 97% (inactive); in experiment [5], 91.3% (inactive); in [6], 100% (inactive). Besides, the growth is 112% (inactive) in [7], 106% (inactive) in experiment [8], 94.8% (inactive) in experiment [9] and 105% (inactive) in [10].
`CC(C)(C)OC(=O)CC1(O)CCCCC1`: the growth was 105% (inactive) in experiment [1]; 107% (inactive) in experiment [2]; 108% (inactive) in [3]; 115% (inactive) in experiment [4]; 97.9% (inactive) in [5]; 105% (inactive) in [6]. Besides, the growth in experiment [7] was 114% (inactive); in experiment [8] it was 108% (inactive); in [9], 102% (inactive); in [10], 107% (inactive).
